SMILES strings stand for the structures. Out of some 68,000 compounds screened, about 2,700 (4%) showed an effect of 50% or more. This excerpt belongs to a sample that is enriched for strong results.

The test system of this experiment is Plasmodium berghei. The experiment can be described thus: Screen against P. berghei liver stage (PbLuc), transformed with Luciferase, at 2uM. Format: functional, HepG2. The settings on record: tested at 2 uM.
Take `NC(=O)NC(=O)C(c1ccccc1)N1CCN(Cc2ccc(Cl)s2)CC1` (configuration not stated): the INHIBITION is -72.31%.

Consider `CC(C)N1CCC(CNCc2c[nH]nc2C(C)(C)C)C1` (configuration not stated), for which the INHIBITION was 66.97%.

For `CC(=O)N1CCCC(c2ccc3sc(N)nc3n2)C1` (configuration not stated), the INHIBITION is listed as 17.01%.

For the compound `CC(C)c1cccc(-n2cc(O)c(C(=O)O)n2)c1`, the INHIBITION stood at 50.61%.

For the compound `COc1c(C2CCCN2CC(=O)N(C)Cc2ccco2)c(C)nn1C` (configuration not stated), the INHIBITION worked out at 5.39%.

`CS(=O)(=O)Cc1cc(F)ccc1NCc1nnsc1Cl`: the INHIBITION was -13.68%.

Regarding `O=C(NCc1ccccn1)NCC(c1ccco1)N1CCCC1` (configuration not stated), the INHIBITION is 53.61%.

`CN1CCN(c2ccc(F)cc2NC(=O)NCC[S+](C)[O-])CC1` (configuration not stated): the INHIBITION is recorded as 17.98%.

For the compound `Cc1nc(N2CCCC2)nc2c1CCN(C(=O)NC(C)C)CC2`, the INHIBITION is reported as -4.2%.

On to `O=C(NC1CCCN(c2ccccc2Cl)C1)c1ccc(=O)[nH]n1` (configuration not stated), for which the INHIBITION is on record as 42.88%.

Turning to `NC(=O)NCCC(=O)N1CCC(c2cc(-c3ccccc3Cl)n[nH]2)CC1`, the INHIBITION was 31.25%.

On to `Cc1ncc(C(=O)N2CCCC(n3nc(C)nc3C)C2)c(C(C)C)n1` (configuration not stated), for which the INHIBITION was determined as 24.02%.

On to `COc1cccc(C(=O)NC(C)CCN2CCOCC2)c1F` (configuration not stated), for which the INHIBITION is -22.65%.

In the case of `CC(C)NS(=O)(=O)c1cc(C(=O)O)cc(-c2ccc3c(c2)OCO3)c1`, the INHIBITION was -12.67%.

For `CCN(Cc1nnnn1C1CC1)c1cc(C)ccc1C`, the INHIBITION is recorded as 55.43%.

For `COCCO[C@H]1CCN(C(=O)c2cc(C)on2)[C@H]1Cc1ccccc1`, the INHIBITION came out at 62.46%.

As to `Cc1ccc(CN(C)C(=O)CN2CCCC(Cn3cncn3)C2)cc1` (configuration not stated), the INHIBITION was found to be 10.4%.

Consider `CCCC(=O)N(Cc1ccncc1)C(C)CC` (configuration not stated), for which the INHIBITION came to 52.98%.

With `Cc1cccc(CN2CCC3(CC2)CN(c2cnn(C)c2)C(=O)CO3)n1`, the INHIBITION is listed as -29.81%.

For the compound `O=C1N(Cc2ccccn2)C[C@H]2CN(C3CCC3)CCN12`, the INHIBITION is reported as 52.36%.

For `Cc1cc(C(C)NC(=O)c2ccc(O)nc2)c(C)o1` (configuration not stated), the INHIBITION was determined as 56.96%.

As for `CC(C)C(O)CNC(=O)Nc1cccc(-c2nccs2)c1` (configuration not stated), the INHIBITION is given as -2.23%.

In the case of `CN(C)C[C@]12COC[C@H]1CN(C(=O)Cc1ccc3c(c1)OCO3)C2`, the INHIBITION is on record as -2.21%.

With `CN(C)C(C(=O)N1CC(Oc2ccccc2F)C1)c1ccccc1F` (configuration not stated), the INHIBITION was 19.07%.

Turning to `CCc1ncc(C(=O)N2CCN(C(=O)COc3ccccc3)CC2)cn1`, the INHIBITION was -28.5%.

Regarding `CC(=O)N1CCN(C(=O)Nc2ccccc2)CC2(CC(=O)N(C)C2)C1` (configuration not stated), the INHIBITION stood at 7.88%.

On to `CC(C)CNC(=O)c1cn(C(C)C)cc2c(=O)[nH]nc1-2`, for which the INHIBITION was determined as 55.52%.

Turning to `COc1ccc(C[C@H]2CN(C(=O)c3cnoc3)CC[C@@H]2OC)cc1`, the INHIBITION is -36.05%.

Regarding `Cc1ccc(C(=O)NCCCN(C)S(C)(=O)=O)cc1-n1cccc1`, the INHIBITION amounted to -5.68%.

For `Cc1csc(NC(=O)CN(C)CC2CCCN2c2cccnn2)n1` (configuration not stated), the INHIBITION is 9.17%.

For `Cc1cc(C)cc(NC(=O)c2cnc(N3CCN(C)CC3)nc2C)c1`, the INHIBITION is given as 19.84%.

For `CC(=O)N1CCc2nc(N3CCCC3)nc(C)c2C1`, the INHIBITION is 15.57%.

Take `Cc1nc(C2CCCN2C(=O)c2ccc(F)cc2)ncc1C(N)=O` (configuration not stated): the INHIBITION is reported as 21.33%.

`O=C(c1c[nH]c2ccccc2c1=O)N1CCSCC1`: the INHIBITION is listed as 40.47%.

As to `COC(=O)C1CN(CC(=O)Nc2cc(F)ccc2F)c2ccccc21` (configuration not stated), the INHIBITION is given as 16.95%.

`Cc1cccc(C(C(=O)N(C)Cc2ccon2)N(C)C)c1` (configuration not stated): the INHIBITION is reported as -2.69%.

For the compound `Cc1cc(CN2CCC(CNC(=O)CN3CCCCCC3)C2)[nH]n1` (configuration not stated), the INHIBITION was determined as 63.17%.

As for `Cc1ccc(S(=O)(=O)NC[C@H]2OC[C@@H](NCc3ccccc3)[C@@H]2O)cc1`, the INHIBITION amounted to 75.87%.

With `Cc1nnc(CNC(=O)[C@@H]2C[C@H](NC(=O)C(C)(C)C)CN2C)[nH]1`, the INHIBITION is on record as -4.77%.

On to `CN(C)CCN1CCC2(CCN(C(=O)c3ccc(F)cc3)CC2)C1=O`, for which the INHIBITION came out at -16.42%.

Take `CCOCC1c2c(ncn2C)CCN1C(=O)c1cnc(C)cn1` (configuration not stated): the INHIBITION was -6.19%.

Consider `Cc1noc(C)c1CN1CCC2(CC1)NC(=O)CC2c1ccccc1` (configuration not stated), for which the INHIBITION was found to be 20.01%.

As to `O=C(NCCCc1cccs1)N1CCCCC1CCO` (configuration not stated), the INHIBITION amounted to 39.97%.

Consider `CCOCCN1CCO[C@H]2[C@H](OCc3ccccn3)CC[C@@H]21`, for which the INHIBITION was 55.07%.

With `O=C(NCCc1cccc(F)c1)NCC(O)c1cccc(F)c1` (configuration not stated), the INHIBITION is listed as -47.97%.

In the case of `CN(C)S(=O)(=O)N1CC[C@]2(C[C@H](OCc3ccncc3)CO2)C1`, the INHIBITION worked out at 9.65%.

On to `CC(C)c1nc2c(n1C)CCN(CCS(=O)(=O)c1ccccc1)C2`, for which the INHIBITION is 18.35%.

Regarding `CC(C)c1nc2n(n1)CC(NCc1nnc(C3CC3)o1)CC2` (configuration not stated), the INHIBITION is -30.61%.

Take `Cc1cnccc1N1CCCN(C(=O)CCc2n[nH]c(C)c2C)CC1`: the INHIBITION is on record as -40.52%.

In the case of `COc1cccc(S(=O)(=O)N2CCCCC2CCN2CCCC2=O)c1` (configuration not stated), the INHIBITION is 25.51%.

`Cc1nc2[nH]cnc(NCCN3CCOCC3)c-2n1`: the INHIBITION is given as -7.81%.

On to `CCOc1cccc2c1OCC(C(=O)NS(=O)(=O)c1ccc(Br)s1)=C2`, for which the INHIBITION was -20.93%.

Values taken from ChEMBL document CHEMBL4513216, “Probing the Open Global Health Chemical Diversity Library for Multistage-Active Starting Points for Next-Generation Antimalarials” (ACS Infect Dis, 2020).
